Compound activity (PubChem)
Hits are enriched below; roughly 19% of the tested compounds scored in any of these assays.
IL-1B inflam inh: inhibitors of inflammasome signaling (IL-1 beta secretion); activity change, % at 57.5 µM; THP-1 LPS/ATP IL-1B secretion, AlphaLISA, 16 h; active compounds read low; 4.7% of 360,000 active; AID 743279; in the data active = activity change below about -50%; inconclusive = mostly about -30% to -49%
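THP-1 cells pretreated 1 hr with compounds (up to 57.5 uM final), then stimulated with LPS (250 ng/mL final) plus ATP (1.25 mM final); secreted IL-1B measured by AlphaLISA after 16 hr, decreased signal indicating inhibition.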
HT1080NT lethal: kills 2HG-producing HT-1080-NT fibrosarcoma cells; HT-1080-NT fibrosarcoma viability, CellTiter-Glo ATP luminescence, 48 h; Potency, µM (titrated, usually from 46.1 µM), without a hit: at the highest dose activity, negative = less viability, actives largely listed as cytotoxic; 1.6% of 360,000 active;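 note: NT is the 2HG producing partner of a matched IDH1 knockdown line; potency is the fitted concentration of half-maximal effect; 0% = DMSO-treated cells and -100% = media-only wells without cells; nearly all actives have a fitted effect of over 55% in size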
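Viability of the 2HG-overproducing fibrosarcoma line after 48 hours of compound exposure at 37 degrees C was determined by luminescence with CellTiter-Glo, and concentration-effect curves were then fitted and categorized.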
ELG1 DNA repair: ELG1-dependent DNA repair inhibition | HEK293T ELG1-luciferase reporter, luminescence, 16 h; DNA damage induced by 5-fluorouridine | Potency, µM (series often up to 46.1 µM), without a hit: top-dose activity change, negative = inhibition, actives largely listed as inhibitors | 2.3% of 330,000 active; note: potency is the fitted concentration of half-maximal effect; nearly all actives have a fitted effect of over 55% in size
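Quantitative HTS, concentration-response format. 2,000 cells/well co-treated with 5-fluorouridine and compound, 16 hr in 5% CO2 at 37 °C; ONE-Glo luminescence read after 30 min.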
HT1080 IDH1KD tx: toxicity to HT-1080 IDH1 knockdown cells (counter line); HT-1080 IDH1 knockdown viability, ATP luminescence, 48 h; Potency, µM (titrated, usually from 46.1 µM), for the others: at the top dose activity, negative = toxicity, hits mostly cytotoxic; 2% of 360,000 active; AID 686971;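 note: potency is the fitted concentration of half-maximal effect; 0% = DMSO wells and -100% = cell-free medium wells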
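Luminescent ATP read-out (CellTiter-Glo, 10 min at room temperature) after 48 h compound exposure at 37 °C gave viability of IDH1-knockdown HT-1080 cells. Activity was normalised to DMSO and cell-free wells, then fitted as concentration-response curves.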
DT40 TDP1 CPT: growth inhibition of DT40 Tdp1-/-;hTDP1 cells with camptothecin (screen for TDP1 inhibitors); 12% of 420,000 active; chicken DT40 Tdp1-/-;hTDP1 cells + 20 nM CPT, ATP luminescence, 48 h; Potency, µM (top dose mostly 46.2 µM), for inactives: at the highest dose activity change, negative = growth inhibition, hits mostly inhibitors; AID 686979; note: potency is the fitted concentration of half-maximal effect; nearly all actives have a fitted effect of over 55% in size
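Chicken DT40 Tdp1-/- cells complemented with human TDP1, 400 cells/well, exposed to compounds plus 20 nM camptothecin for at least 48 h at 37 C; viability read as ATP content by CellTiter-Glo luminescence.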
DT40 TDP1 no CPT: qHTS for Inhibitors of human tyrosyl-DNA phosphodiesterase 1 (TDP1): qHTS in cells in absence of CPT; DT40 Tdp1-/- hTDP1 cells, no CPT, ATP luminescence, 48 h; Potency, µM (highest dose often 46.2 µM), inactives show top-dose activity change, negative = growth inhibition, usual class: inhibitors; 15% of 420,000 active; AID 686978, 2013; note: potency is the fitted concentration of half-maximal effect; nearly all actives have a fitted effect of over 55% in size
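A cellular qHTS used chicken DT40 cells lacking endogenous Tdp1 but carrying stably transfected human TDP1. Compounds were applied without camptothecin, and cell growth kinetics were judged by ATP-dependent luminescence after ≥48 hr.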
Numbers without * were called inactive; ? = inconclusive; nt = not tested or not shown; [ ] = another dose, or the depositor's remark. Unless noted, calls come from the whole dose curve; as a rule, active = well fitted curve in the direction sought with a large enough effect; inconclusive = small, poorly fitted or top-dose-only effect, or another doubt; inactive = no such curve, though single readings can be large; an effect the other way counts as inactive or inconclusive. Unless noted, % is set by controls: 0 for no effect and ±100 for the full control effect.

SMILES | IL-1B inflam inh | HT1080NT lethal | ELG1 DNA repair | HT1080 IDH1KD tx | DT40 TDP1 CPT | DT40 TDP1 no CPT
CC(C)C[C@H](NC(=O)c1[nH]cnc1C(=O)N[C@@H](C)C(=O)OC(C)(C)C)C(=O)OC(C)(C)C | -61* | ? | ? | ? | 18µM* | 12µM*
CCNc1nc(NCC)nc(-n2nc(C)cc2C)n1 | -2 | 2µM* | ? | 0.89µM* | 2.3µM* | 2.6µM*
CCN(Cc1cc2cc(OC)ccc2[nH]c1=O)C(=O)Cc1ccc(OC)cc1 | -6 | 5% | ? | 3% | ? | ?
Cc1ccc2c(c1)c1c(c(=O)n(-c3ccccc3C)c(=O)n1Cc1ccccc1F)n2C | nt | nt | nt | nt | 15µM* | 5.8µM*
O=C(NCc1ccccc1)c1ccc(CSc2nc3cccnc3n2Cc2ccccc2F)cc1 | nt | nt | nt | nt | ? | 18µM*
O=S1(=O)CC(N2CCCC2)CN1Cc1cn(Cc2ccccc2)nn1 (centres undefined) | 13 | 26% | nt | 15% | 1% | -26%
CSc1nc(Nc2ccc(C)cc2)c(C#N)c(-c2ccccc2)n1 | nt | nt | nt | nt | 1% | -12%
O=C(CNS(=O)(=O)c1ccccc1)OCC(=O)c1ccc(Br)cc1 | -4 | -2% | 14% | 2% | 2% | -5%
Cc1cccc(C)c1OCc1cc(C(=O)N2CCC(c3ccccc3)CC2)no1 | ? | -3% | ? | -1% | ? | ?
CCOC(=O)c1sc2nc(CC(=O)OC)nc(NCC(=O)OC)c2c1C | 2 | -1% | ? | 7% | 0% | -1%
Cc1cccc(CNC(=O)c2ccc(Cn3c(SCc4ccccc4)nc4cccnc43)cc2)c1 | nt | nt | nt | nt | ? | 16µM*
Cc1ccc(NC(=O)Cn2c(=O)n(Cc3ccc4c(c3)OCO4)c(=O)c3oc4ccccc4c32)cc1C | nt | nt | nt | nt | -25% | -23%
O=C(O)COc1ccccc1C=NNC(=O)c1ccccc1NS(=O)(=O)c1cccs1 | 7 | 0% | 12% | 4% | -10% | -17%
CCCOc1ccc(/C=N/Nc2cc(N3CCOCC3)ncn2)c(O)c1 | 103 | ? | 2.9µM* | 3.7µM* | ? | 10µM*
CCOC(=O)c1c(C)nc(C)c(C(=O)OCC)c1-c1ccco1 | 25 | 3% | 0% | 14% | 0% | -10%
COc1cc(-c2noc(C)c2/C=C/c2ccc(C(=O)O)cc2)cc(OC)c1OC | 6 | ? | -5% | 18µM* | ? | ?
CCCCOC(=O)/C=C\C(=O)NC(N)=O | -105* | ? | 10% | ? | ? | ?
O=C(Nc1ccc(-n2cnnn2)cc1)C1CCCN1C(=O)Nc1ccc(Br)cc1 (centres undefined) | -58* | -11% | -14% | -7% | 2% | ?
COc1ccc(CCC(C)N2CCOCC2)cc1 (centres undefined) | 38 | 7% | -2% | 6% | -11% | -6%
CCO[C@@H]1c2c(ccc3ccc(=O)oc23)OC(C)(C)[C@@H]1O | -2 | -1% | 0% | 3% | -1% | -7%
COc1ccccc1NC(=O)Nc1nc(CC(=O)Nc2cccc(F)c2)cs1 | -9 | -4% | ? | -5% | ? | ?
CC(C)N(c1ccccc1)c1ccc(NC(=S)NCCN(C)C)cc1 | nt | 16µM* | ? | 21µM* | ? | 21µM*
COc1ccc(C(=O)Nc2nnc(S(=O)(=O)N(C)c3ccc(C)cc3)s2)cc1 | nt | nt | nt | nt | -29% | ?
COc1ccc(CN2CCCC(n3cc(C(=O)N4CCCCC4)nn3)C2)c(OC)c1 (centres undefined) | nt | nt | nt | nt | 0%[9.04 µM] | -6%
